In all, about 360,000 compounds went through this assay and about 7,500 (2.1%) were called active. About 20% were inconclusive and are not listed. The call rests on the fitted dose curve; in most records, active means well fitted inhibition curve with a large enough effect; inconclusive means small, poorly fitted or top-dose-only effect, or effect the other way; inactive means flat fitted curve, though single readings scatter. The entries come from a sample that favours actives as a whole.
experiment: Nrf2 qHTS screen for inhibitors; conditions: A549 ARE-Fluc reporter, luciferase luminescence, 18-24 h; series mostly up to 46 µM; activity change, negative = inhibition: at the top concentration; further: nearly all actives have a fitted effect of over 60% in size
How it was run: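 A549 ARE_Fluc cells, 5000/well, 5% FBS OPTI-MEM; compounds in dose-response, 18-24 h at 37 °C/5% CO2; CellTiter-Fluor viability read (Ex 405/Em 525), then BugLite luciferase luminescence = Nrf2 activity.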
On the % scale 0 is the no-effect control and ±100 the full control effect; potency means the concentration at half of the fitted maximal effect.

| SMILES | activity change, negative = inhibition | Potency |
| --- | --- | --- |
| COC1C(CO)OC(n2cnc3c(=S)nc(N)[nH]c32)C1O (configuration not stated) | -1.21% (inactive) | – |
| O=C(Cn1c(-c2cccs2)cc2ccccc21)NCCc1ccc(Cl)cc1 | -13.9% (inactive) | – |
| CC(=O)NCC(=O)NC1CCCc2c1cnn2-c1ccccc1F (configuration not stated) | 19.1% (inactive) | – |
| COc1ccc(C2=Nn3c(nnc3-c3ccccc3OC)SC2)cc1OC1CCCC1 | – | 16.4 µM (active) |
| CCc1nc2nc(C)cc(Nc3ccc(F)c(Cl)c3)n2n1 | -13.4% (inactive) | – |
| CCOCCCNC(=O)c1cn(CC)c2ccc(S(=O)(=O)N3CCc4ccccc4C3)cc2c1=O | -18.4% (inactive) | – |
| CC(C)=C1SC(N2CCN(c3cccc(C)c3)CC2)=NC1=O | – | 23.1 µM (active) |
| CC1C(C)N(C(=O)CCl)c2ccccc2N1C(=O)CCl (configuration not stated) | – | 18.4 µM (active) |
| CC1CCCCN1CCCNc1ccc(C(CC(N)=O)NC(=O)c2ccccc2)cc1[N+](=O)[O-] (configuration not stated) | -0.271% (inactive) | – |
| CC(C)OC(=O)CN1CCN(c2ccc(Cl)cc2)CC1 | – | 16.4 µM (active) |
| CCn1c2ccccc2c2nnc(N3CCN(c4cc(C)ccc4C)CC3)nc21 | – | 20.6 µM (active) |
| O=C(CCCn1c(SCC(=O)c2ccccc2)nc2ccccc2c1=O)NCC1CCCO1 (configuration not stated) | -22% (inactive) | – |
| CC(=O)Nc1ccc(C(=O)CSc2nc3ccc(C)cc3[nH]2)cc1 | 26.7% (inactive) | – |
| CCOC(=O)c1ccc(NC(=O)c2ncn(-c3ccccc3)n2)cc1 | 3.01% (inactive) | – |
| Cc1ccccc1-c1ccc(Nc2ccc(C(=O)N3CCOCC3)cc2)nn1 | 6.18% (inactive) | – |
| O=C(Nc1ccccc1C(=O)Nc1ccncc1)c1ccc([N+](=O)[O-])cc1 | 6.83% (inactive) | – |
| CCn1cc(C(=O)NCc2ccc(C)cc2)c(=O)c2cc(S(=O)(=O)N3CCc4ccccc4C3)ccc21 | 5.14% (inactive) | – |
| Brc1c(CSc2nncc3ccccc23)nc2ccccn12 | – | 8.2 µM (active) |
| COc1cc(C(=O)NCC(c2ccco2)N2CCCC2)ccc1OCc1ccccc1 (configuration not stated) | 7.02% (inactive) | – |
| Cc1ccc(Cl)cc1N1CCN(C(=O)c2cn(C)c3ccc(S(=O)(=O)N(C)C4CCCCC4)cc3c2=O)CC1 | 25.6% (inactive) | – |
| CCOC(=O)c1cnc(SCc2nc(N)nc(Nc3ccc(OC)cc3)n2)nc1N | -25.3% (inactive) | – |
| CN(C)S(=O)(=O)c1ccc(C(=O)NCC(C)(C)N2CCOCC2)cc1 | 25.8% (inactive) | – |
| CC(=O)Nc1ccc(S(=O)(=O)N2CCN(S(=O)(=O)c3cccs3)CC2)cc1 | -12.1% (inactive) | – |
| Cc1ccc(-c2nc(CS(=O)(=O)CC(=O)NCc3ccccc3Cl)c(C)o2)cc1 | -22.6% (inactive) | – |
| COc1cccc(OC2=NS(=O)(=O)c3ccccc32)c1 | 1.62% [at 65.3 µM] (inactive) | – |

| SMILES | activity change, negative = inhibition | Potency |
| --- | --- | --- |
| CCN(CC)CCN(C(=O)c1ccc(S(=O)(=O)N2CCOCC2)cc1)c1nc2cc3c(cc2s1)OCCO3 | 20.6% (inactive) | – |
| CC(=O)Nc1ccc(Nc2c3ccccc3nc3ccccc23)cc1 | – | 5.8 µM (active) |
| COC(=O)CN(C(=S)Nc1ccc(Cl)cc1)C1CC(=O)N(c2ccc(OC)cc2)C1=O (configuration not stated) | -14.1% (inactive) | – |
| CCN1CCN(CCCNC(=O)c2ccc3c(c2)sc2nc(-c4ccc(OC)cc4)cn23)CC1 | -26% (inactive) | – |
| O=C(CCc1ccccc1)NNC(=O)c1ccc(Br)cc1 | 3.41% (inactive) | – |
| CC(C)(C)c1ccc(S(=O)(=O)Nc2ccc(O)c(Sc3nc4ccccc4s3)c2)cc1 | 1.33% (inactive) | – |
| COc1cc(/C=C/CNC[C@H]2O[C@@H](n3cnc(C(N)=O)n3)[C@H](O)[C@@H]2O)ccc1O | -6.54% (inactive) | – |
| COc1cc(CN(CC2CCCO2)C(=O)c2ccccc2F)cc(OC)c1OC (configuration not stated) | -4.81% (inactive) | – |
| COc1cccc(/C=N/Nc2ccc(S(=O)(=O)Nc3ccccc3C(=O)O)cc2[N+](=O)[O-])c1O | -6.93% (inactive) | – |
| O=C(Nc1cccc(Cl)c1N1CCOCC1)c1cccnc1 | -6.75% (inactive) | – |
| Cc1nc2ccccc2c(C(=O)O)c1-c1ccccn1 | 0.203% (inactive) | – |
| Cc1ccc2nc(-c3ccc(O)cc3)c(Nc3ccc4c(c3)OCO4)n2c1 | 8.81% (inactive) | – |
| O=C(NCCC1=CCCCC1)c1ccc2c(c1)N(Cc1ccccc1F)C(=O)c1ccccc1S2(=O)=O | 17.8% (inactive) | – |
| CC(C)N(C(=O)[C@H]1C[C@H](CC(=O)NCCC2=CCCCC2)C(=O)N2CCc3c([nH]c4cc(CCC(=O)N(C)C)ccc34)[C@]12C)C(C)C | 5.78% (inactive) | – |
| O=C(N/N=C/c1ccccn1)c1ccc(S(=O)(=O)N2CCCCCC2)cc1 | -9.53% (inactive) | – |
| COc1cccc(-c2ccc(SCC(=O)N3CCN(c4ccccc4)CC3)nn2)c1 | – | 20.6 µM (active) |
| CCOC(=O)C1CCCN(C(=O)c2ccc3c(c2)sc2nc(-c4ccc(CC)cc4)cn23)C1 (configuration not stated) | -9.95% (inactive) | – |
| CC(C)Oc1ccc(CCC(=O)NNC(=S)NCc2ccccc2)cc1 | -0.796% (inactive) | – |
| C=CCn1c(C)cc(C2=NNC(=NCC)SC2)c1C | – | 16.4 µM (active) |
| COc1cc(OC)cc(-c2c(-c3cccs3)c3cc(-c4ccc(OC)nc4)ccc3n2C)c1 | -22.5% (inactive) | – |
| Cc1ccc(S(=O)(=O)N2CCN(c3nc(-n4cnc5ccccc54)nc4ccccc34)CC2)cc1 | 18.1% (inactive) | – |
| O=C(Nc1nnc(-c2ccccc2)o1)c1cccc(S(=O)(=O)N2CCOCC2)c1 | – | 20.6 µM (active) |
| CCOC(=O)c1cc(NC(=O)c2ccc(F)cc2)c(=O)n2c1oc1ccccc12 | -17.2% (inactive) | – |
| CC(=O)OC1=C(C(C)=O)N(Cc2ccccc2)S(=O)(=O)c2ccccc21 | -4.38% (inactive) | – |
| NC(=O)C1(Nc2ccc([N+](=O)[O-])cc2)CCCC1 | -7.2% (inactive) | – |

| SMILES | activity change, negative = inhibition | Potency |
| --- | --- | --- |
| CCOC(=O)C1CCN(c2ncnc3c2c(-c2ccccc2)cn3-c2ccc(C)cc2)CC1 | 8.13% (inactive) | – |
| CC1CCc2sc(C(=O)NCC(c3ccco3)N3CCCCC3)cc2C1 (configuration not stated) | -2.39% (inactive) | – |
| COc1ccc(CNCCCn2cnc3c(OCc4ccccc4)ncnc32)cc1 | 19.7% (inactive) | – |
| CC(C)(C)Nc1nc(-c2ccccn2)nc2ccccc12 | – | 20.6 µM (active) |
| O=C(CN1C(=O)NC2(CCCCCCC2)C1=O)NCc1ccc(F)cc1 | 8.87% (inactive) | – |
| CCN(CC)S(=O)(=O)c1ccc(N2CCCC2)c(NC(=O)c2ccc([N+](=O)[O-])o2)c1 | -12.4% (inactive) | – |
| Cc1ccc(C(=O)OCC(=O)NCc2cc(C)c(O)c(C)c2)cc1S(=O)(=O)N1CCCCC1 | 2.12% (inactive) | – |
| COc1ccccc1-c1noc(-c2ccc(NCc3ccccc3)c([N+](=O)[O-])c2)n1 | 27.1% (inactive) | – |
| O=S(=O)(c1cccc(C(F)(F)F)c1)N1CCN(c2nc(-c3cccs3)nc3ccccc23)CC1 | -4.82% (inactive) | – |
| CCN(C(=O)c1ccc(Br)cc1)c1ccccc1 | -12.2% (inactive) | – |
| COc1c(Cl)cc(C(=O)N(Cc2ccccc2F)C2CCS(=O)(=O)C2)cc1Cl (configuration not stated) | 20.2% (inactive) | – |
| COc1ccc(NC(=O)COC(=O)CNC(=O)C2CCCCC2)cc1 | 4.96% (inactive) | – |
| Cc1ccc(N2CC(c3nnc(Cc4ccccc4Cl)o3)CC2=O)cc1 (configuration not stated) | 18.7% (inactive) | – |
| N#CN1CCC(NC(=O)c2ccc(F)cc2)CC1 | 11.4% (inactive) | – |
| Cc1ccc2[nH]c(C)c(CCNC(=O)NC3CCCCC3)c2c1 | – | 20.6 µM (active) |
| CCOC(=O)c1ccc(NC(=S)N2CCN(c3ccccn3)CC2)cc1 | 2.57% (inactive) | – |
| CC(C)C(NS(=O)(=O)c1cccs1)C(=O)Nc1nc(C(C)(C)C)cs1 (configuration not stated) | – | 18.4 µM (active) |
| CC(=O)c1ccc(NC(=O)CSc2nc3ccccc3c(=O)n2CCCN2CCOCC2)cc1 | 8.57% (inactive) | – |
| CCC(=O)N1CCc2cc(S(=O)(=O)NC(Cc3ccccc3)C(=O)NCc3ccccc3)ccc21 (configuration not stated) | -2.93% (inactive) | – |
| CCCCCc1ccc(-c2ccc(OCC)cc2)nc1 | – | 0.366 µM (active) |
| Cc1ccccc1C(=O)N(Cc1ccc(N(C)C)cc1)CC1CCCO1 (configuration not stated) | -10.2% (inactive) | – |
| Cc1oc(-c2ccccc2)nc1Cn1c(SCc2cccc(C(F)(F)F)c2)nc2cccnc21 | – | 25.9 µM (active) |
| CCS(=O)(=O)c1nc(S(=O)(=O)c2ccc(C)cc2)c(NCc2ccc(Cl)cc2)s1 | -1.83% (inactive) | – |
| Cc1ccc(/C=C(\C#N)C(=O)Nc2cc(C)ccc2C)cc1 | 5.62% (inactive) | – |
| CCCS(=O)(=O)N1CCC(n2c(C(F)(F)F)nc3cccnc32)CC1 | -6.94% (inactive) | – |

| SMILES | activity change, negative = inhibition | Potency |
| --- | --- | --- |
| CCn1nccc1C(=O)Nc1ccc(Cl)c(Cl)c1 | 29.8% (inactive) | – |
| O=C1c2ccccc2C(=O)N1c1ccc(S(=O)(=O)N2CCOCC2)c2ccccc12 | -9.07% (inactive) | – |
| COc1ccccc1C(=O)OCc1cc(=O)n2nc(-c3cccs3)sc2n1 | 15% (inactive) | – |
| CCCCNC(=O)CN1C(=O)NC(Cc2ccccc2)(Cc2ccccc2)C1=O | -31.4% (inactive) | – |
| O=[S+]([O-])(c1ccc(OC(F)(F)F)cc1)N1CCN([S+](=O)([O-])c2ccc3c(c2)OCCO3)CC1 | 16.6% (inactive) | – |
| COc1ccc(C(=O)C[n+]2ccc(N)c(C)c2C)cc1 | – | 5.8 µM (active) |
| O=C(Oc1cccc(C(=S)N2CCOCC2)c1)c1cccc(Cl)c1 | -4.92% (inactive) | – |
| C#CCOc1ccc(C2CC(=O)Nc3c2c(C)nn3-c2nc(C)cc(C)n2)cc1 (configuration not stated) | 6.44% (inactive) | – |
| CCCCNC(=O)c1ccc2c(c1)NC(=O)C(C(C)C)N2 (configuration not stated) | -6.85% (inactive) | – |
| COc1cccc(N2CCN(S(=O)(=O)c3cc(Br)cc4c3N(C(=O)C3CC3)CC4)CC2)c1 | -6.76% [at 9.27 µM] (inactive) | – |
| CCOC(=O)c1ccc(NC(=O)c2nc[nH]c2C(=O)NCc2ccccc2)cc1 | -19.4% (inactive) | – |
| CCC1(C)Cc2c(sc3nc(SC)[nH]c(=O)c23)CO1 (configuration not stated) | -5.53% (inactive) | – |
| O=C(c1cc(C(=O)N2CCN(c3ccc(F)cc3)CC2)cc([N+](=O)[O-])c1)N1CCN(c2ccc(F)cc2)CC1 | – | 18.4 µM (active) |
| CCc1cccc(NC(=O)CN(c2ccc(C)c(C)c2)S(=O)(=O)c2ccsc2C(=O)OC)c1 | 2.91% (inactive) | – |
| COc1ccc2c(C)c(CCC(=O)NCc3ccc(OC)c(OC)c3)c(=O)oc2c1 | 12.2% (inactive) | – |
| COc1cc(CNCCSc2nnnn2C)ccc1OCc1ccc(Cl)cc1Cl | -13.7% (inactive) | – |
| OCC(O)C1OCOC(C(O)CO)C1O (configuration not stated) | -10.3% (inactive) | – |
| O=C(c1ccco1)N(Cc1cccs1)c1ccc(O)cc1 | -5.51% (inactive) | – |
| COc1ccccc1C1C(C#N)=C(N)Oc2c1c(-c1ccccc1)nn2-c1ccccc1 (configuration not stated) | – | 20.6 µM (active) |
| COc1ccc(-n2c(=O)c3sc4ccccc4c3n(CC(=O)Nc3cccc(C)c3)c2=O)cc1 | 6.72% (inactive) | – |
| COC(=O)c1ccc(N2CCOCC2)c(NC(=O)c2ccc3c(c2)OCCO3)c1 | 3.57% (inactive) | – |
| Cc1ccc(S(=O)(=O)n2nc(-c3ccc(Cl)cc3)nc2NCc2ccccc2)cc1 | 11.6% (inactive) | – |
